The record followed here is PubChem BioAssay (NCATS).

Records with an inconclusive call do not appear. The source made the active and inactive calls. Calls follow the shape of the dose curve; as a rule, active = well fitted inhibition curve with a large enough effect; inconclusive = small, poorly fitted or top-dose-only effect; inactive = flat fitted curve, though single readings scatter.

Common to all, as to assay: qHTS profiling for inhibitors of Plasmodium falciparum proliferation (AID 504749); also: nearly all actives have a fitted effect of over 60% in size
Conditions in all cases: P. falciparum in erythrocytes, SYBR Green DNA, 72 h; series mostly up to 28.7 µM
Background: In qHTS, concentration-response curves come from the screen itself.

In assay [1] the test system is CP260. The gist of the method: (§1)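 Three-day growth assay of blood-stage parasites in erythrocytes (0.3% parasitemia, 2.5% hematocrit) at 37 C, 5% CO2, quantified by SYBR Green DNA staining after overnight detergent lysis.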
Assay [2] concerns CP262. The gist of the method: as §1
The subject of assay [3] is CP265. An outline of the steps:
as §1

The test system of assay [4] is CP268. An outline of the steps: as §1
The test system of assay [5] is CP269. An outline of the steps: as §1
Assay [6] has as its system CP286. The gist of the method: as §1
Assay [7] relates to CP291. The gist of the method:
as §1

Assay [8] deals with CP297. An outline of the steps:
as §1

Assay [9] concerns CP305. An outline of the steps:
as §1

For assay [10], the system named is CP315. An outline of the steps: as §1
Assay [11] relates to CP329. The gist of the method:
as §1

For assay [12], the system named is CP335. The gist of the method:
as §1

For assay [13], the system named is DFO2036. The gist of the method: as §1
Assay [14] concerns DIV14. An outline of the steps: as §1
The subject of assay [15] is DIV17. The gist of the method: as §1
Assay [16] has as its system DIV30. An outline of the steps:
as §1

Assay [17] deals with Dd2. An outline of the steps:
as §1

Assay [18] concerns ECU. An outline of the steps:
as §1

For assay [19], the system named is CP325. The gist of the method:
as §1

The test system of assay [20] is CP266. An outline of the steps: as §1
Potency is read from the fitted curve at half-maximal effect.

With `CNC[C@@H](O)[C@@H](O)[C@H](O)[C@H](O)CO`, the Potency entry in assay [1], in [2], in assay [3], in assay [4], in assay [5] and in assay [6] was “inactive” each time. Besides, the Potency entry in assay [7], in assay [8], in assay [9], in assay [10], in assay [11] and in assay [12] was “inactive” throughout. Further, the Potency entry in assay [13], in assay [14], in assay [15], in assay [16], in [17] and in assay [18] was “inactive” each time.
`CCC[C@@H]1C[C@@H](C(=O)N[C@@H]([C@H]2O[C@H](SC)[C@H](O)[C@@H](O)[C@H]2O)[C@@H](C)O)N(C)C1`: the Potency is 2.39 µM (active) in assay [2] and 0.0089 µM (active) in assay [17].
Turning to `CCCCC(CC)COC(=O)C(C#N)=C(c1ccccc1)c1ccccc1` (stereo not drawn), the Potency entry in assay [2], in assay [4], in assay [5], in assay [9], in [10] and in assay [19] was “inactive” each time. Also, the Potency result in [11], in [14], in assay [15] and in assay [16] was “inactive” throughout. Further, the Potency in assay [18] is 8.91 µM (active).
For the molecule `Cc1cc(=O)c2c(O)c3c(O)cc(=O)c4c3c3c(cc(O)c1c23)C(C)(C)C=4O`, the Potency was 1.58 µM (active) in assay [1]; 1.58 µM (active) in assay [3]; 2.69 µM (active) in assay [5]; 1.58 µM (active) in [6]; 2.69 µM (active) in [7]; 3.38 µM (active) in assay [9]. In addition, the Potency was 2.13 µM (active) in [11]; 2.39 µM (active) in assay [12]; 1.12 µM (active) in assay [13]; 2.39 µM (active) in assay [14]; 2.69 µM (active) in assay [15]; 1.26 µM (active) in assay [17]. In addition, the Potency in [18] was 2 µM (active).
On to `Cc1ccc(NC(=O)c2ccc(CN3CCN(C)CC3)cc2)cc1Nc1nccc(-c2cccnc2)n1`, for which the Potency in assay [5] is 15.1 µM (active); in assay [6], 11.2 µM (active); in assay [14], 15.1 µM (active); in assay [15], 15.1 µM (active); in assay [16] it was 12 µM (active); in assay [17], 10 µM (active). In addition, in assay [18], the Potency was 8.91 µM (active).
On to `NNc1nncc2ccccc12`, for which the Potency result in [2], in [20], in assay [7], in [8], in assay [10] and in assay [11] was “inactive” in each case. The Potency was 6.42 µM (active) in assay [14], 5.1 µM (active) in assay [15] and 3.98 µM (active) in assay [17].
`COc1ccc2cc([C@H](C)C(=O)O)ccc2c1`: the Potency result in assay [2], in assay [3], in [20], in assay [4], in assay [5] and in assay [7] was “inactive” throughout. Besides, the Potency entry in assay [8], in assay [9], in assay [10], in assay [19], in assay [11] and in assay [13] was “inactive” throughout. The Potency result in assay [14], in assay [15], in assay [16], in [17] and in [18] was “inactive” in each case.
As to `Cc1cc(=O)oc2cc(O)ccc12`, the Potency result in assay [20], in [4], in [5], in [7], in assay [9] and in [10] was “inactive” each time. Besides, the Potency result in assay [19], in assay [11], in assay [14], in assay [15] and in [16] was “inactive” throughout.
For `C[C@H](Cn1cnc2c(N)ncnc21)OCP(=O)(O)O`, the Potency entry in assay [2], in assay [3], in [20], in assay [4], in assay [5] and in [6] was “inactive” in each case. Also, the Potency result in [7], in assay [8], in assay [9], in assay [10], in [19] and in [11] was “inactive” in each case. The Potency result in assay [12], in [13], in [14], in assay [15], in assay [16] and in assay [17] was “inactive” each time. In addition, the Potency result in assay [18] is “inactive”.
As to `CN(c1nccc(=O)[nH]1)C1CCN(c2nc3ccccc3n2Cc2ccc(F)cc2)CC1`, the Potency entry in [1], in assay [2], in assay [3], in [4], in assay [6] and in assay [7] was “inactive” each time. Besides, the Potency result in assay [9], in assay [11], in [12] and in assay [13] was “inactive” each time.
Consider `Oc1ccc(OCc2ccccc2)cc1`, for which the Potency entry in [1], in assay [3], in assay [20], in assay [4], in assay [5] and in [6] was “inactive” throughout. In addition, the Potency result in assay [7], in [8], in [10], in assay [19], in [11] and in assay [12] was “inactive” throughout. Also, the Potency result in assay [13], in assay [14], in assay [15], in assay [16], in [17] and in assay [18] was “inactive” each time.
Consider `CC(C)c1ccc2oc3nc(N)c(C(=O)O)cc3c(=O)c2c1`, for which the Potency entry in assay [2], in [3], in assay [4], in assay [5], in assay [6] and in assay [7] was “inactive” each time. Moreover, the Potency entry in assay [8], in [9], in assay [10], in assay [19], in [11] and in assay [12] was “inactive” throughout. The Potency entry in assay [13], in [14], in assay [15], in assay [16] and in assay [17] was “inactive” each time.
On to `C=C(c1ccc(C(=O)O)cc1)c1cc2c(cc1C)C(C)(C)CCC2(C)C`, for which the Potency result in assay [2], in assay [3], in assay [20], in [4], in assay [5] and in assay [7] was “inactive” throughout. For the same molecule, the Potency entry in [8], in assay [9], in [10], in assay [19], in assay [11] and in assay [13] was “inactive” each time. The Potency result in [15], in assay [16] and in [18] was “inactive” in each case.
In the case of `CCCCCCCCOc1ccccc1C(=O)Nc1ccc(C(=O)OCC[N+](C)(CC)CC)cc1`, the Potency was 7.08 µM (active) in assay [1]; 6.31 µM (active) in [6]; 6.01 µM (active) in assay [12]; 8.91 µM (active) in [13]; 10 µM (active) in assay [18]. The Potency entry in [2] is “inactive”.
On to `COCCCOc1ccnc(CS(=O)c2nc3ccccc3[nH]2)c1C` (stereo not drawn), for which the Potency entry in assay [2], in assay [3], in assay [20], in assay [4], in assay [6] and in assay [7] was “inactive” in each case. The Potency entry in [9], in [10], in assay [19], in [11], in assay [12] and in assay [13] was “inactive” throughout. For the same molecule, the Potency entry in assay [16] and in assay [18] was “inactive” in each case.
For `Cc1c(C(=O)NN2CCCCC2)nn(-c2ccc(Cl)cc2Cl)c1-c1ccc(Cl)cc1`, the Potency entry in assay [2] is “inactive”. Further, the Potency was 11.2 µM (active) in [3]; 19 µM (active) in assay [8]; 13.5 µM (active) in assay [14]; 13.5 µM (active) in assay [15]; 12 µM (active) in assay [16].
